# The full data set covers some 7,900 targets. This sample favours those with a hit. About 0.6% of all pairs of compound and target were hits. Values without a mark were called inactive.
# Tests used:
# Test in all cases: log2 fold change, soluble protein after heating vs DMSO (PISA); higher = thermal stabilisation; K562 cells, 10 uM, 30 min; active = over 0.2 and 3.5 SD of the protein, either way, in both replicates (recomputed)
# saracatinib = compound: CN1CCN(CCOc2cc(OC3CCOCC3)c3c(Nc4c(Cl)ccc5c4OCO5)ncnc3c2)CC1 [saracatinib]
# How it was run: (§1)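 K562 cells at 2×10^6 cells/mL were given 10 μM compound for 30 min. Aliquots then went through 3 min of heating across 48°C-58°C, were pooled, and were extracted in PBS with 0.5% NP-40 at 4°C, and the supernatant after 21,000xg for 90 min was quantified by TMTpro 16plex LC-MS/MS with channel sums equalised. Thermal stability relative to control samples, from duplicates, is given as log2 fold change.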
# sotrastaurin = compound: CN1CCN(c2nc(C3=C(c4c[nH]c5ccccc45)C(=O)NC3=O)c3ccccc3n2)CC1 [sotrastaurin]
# How it was run: as §1
# alvocidib = compound: CN1CC[C@H](c2c(O)cc(O)c3c(=O)cc(-c4ccccc4Cl)oc23)[C@H](O)C1 [alvocidib]
# How it was run: as §1
# Tubastatin A = compound: CN1CCc2c(c3ccccc3n2Cc2ccc(C(=O)NO)cc2)C1 [Tubastatin A]
# How it was run: as §1
# [1] = compound: CNC(=O)C1=CC=CC=C1NC2=NC(=NC=C2Cl)NC3=C(C=C(C=C3)N4CCOCC4)OC
# How it was run: as §1
# defactinib = compound: CNC(=O)c1ccc(Nc2ncc(C(F)(F)F)c(NCc3nccnc3N(C)S(C)(=O)=O)n2)cc1 [defactinib]
# How it was run: as §1
# rucaparib = compound: CNCc1ccc(-c2[nH]c3cc(F)cc4c3c2CCNC4=O)cc1 [rucaparib]
# How it was run: as §1
# [2] = compound: CNc1nc(-c2ccc3c(N)n[nH]c3c2)cc(N2C[C@@H](C(=O)NC3CCCCC3)CC[C@H]2C)n1
# How it was run: as §1
# encorafenib = compound: COC(=O)N[C@@H](C)CNc1nccc(-c2cn(C(C)C)nc2-c2cc(Cl)cc(NS(C)(=O)=O)c2F)n1 [encorafenib]
# How it was run: as §1
# [3] = compound: COC(=O)[C@H](CCSC)NC(=O)C1=C(C=C(C=C1)NC[C@H](CS)N)C2=CC=CC=C2
# How it was run: as §1
# UniProt O15182, sequence (O15182 whole entry, looked up): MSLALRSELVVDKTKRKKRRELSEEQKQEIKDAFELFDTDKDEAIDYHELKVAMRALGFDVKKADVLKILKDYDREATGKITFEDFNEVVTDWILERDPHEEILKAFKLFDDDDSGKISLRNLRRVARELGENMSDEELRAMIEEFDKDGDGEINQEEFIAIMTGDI
# UniProt P51790, sequence (P51790 whole entry, looked up): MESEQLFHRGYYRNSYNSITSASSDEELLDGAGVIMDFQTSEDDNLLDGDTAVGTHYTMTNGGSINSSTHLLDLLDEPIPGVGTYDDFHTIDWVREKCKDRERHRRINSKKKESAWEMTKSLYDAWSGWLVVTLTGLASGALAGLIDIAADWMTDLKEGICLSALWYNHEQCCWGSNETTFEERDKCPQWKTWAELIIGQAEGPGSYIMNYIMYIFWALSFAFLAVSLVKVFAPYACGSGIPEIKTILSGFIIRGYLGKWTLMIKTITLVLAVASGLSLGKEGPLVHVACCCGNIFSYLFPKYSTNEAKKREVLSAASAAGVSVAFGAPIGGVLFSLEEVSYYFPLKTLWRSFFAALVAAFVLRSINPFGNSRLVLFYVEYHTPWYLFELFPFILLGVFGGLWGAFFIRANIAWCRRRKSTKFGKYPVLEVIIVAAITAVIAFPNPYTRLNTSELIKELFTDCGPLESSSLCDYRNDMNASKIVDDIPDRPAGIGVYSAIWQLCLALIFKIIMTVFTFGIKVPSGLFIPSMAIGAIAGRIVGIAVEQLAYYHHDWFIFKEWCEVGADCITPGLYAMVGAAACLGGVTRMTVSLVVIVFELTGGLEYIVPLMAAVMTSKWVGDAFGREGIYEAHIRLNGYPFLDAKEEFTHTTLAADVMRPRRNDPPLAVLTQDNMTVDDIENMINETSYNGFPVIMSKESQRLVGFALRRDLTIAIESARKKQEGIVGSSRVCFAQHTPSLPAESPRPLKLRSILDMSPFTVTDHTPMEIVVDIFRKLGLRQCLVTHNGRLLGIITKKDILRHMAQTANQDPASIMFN
# UniProt P45973, sequence (P45973 whole entry, looked up): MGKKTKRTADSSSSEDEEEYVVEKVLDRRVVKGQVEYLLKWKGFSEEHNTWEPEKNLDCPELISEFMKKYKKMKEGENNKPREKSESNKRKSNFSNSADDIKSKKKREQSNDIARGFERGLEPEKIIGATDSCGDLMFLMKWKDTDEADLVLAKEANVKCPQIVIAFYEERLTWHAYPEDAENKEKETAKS
# UniProt Q8IWV2, sequence (Q8IWV2 whole entry, looked up): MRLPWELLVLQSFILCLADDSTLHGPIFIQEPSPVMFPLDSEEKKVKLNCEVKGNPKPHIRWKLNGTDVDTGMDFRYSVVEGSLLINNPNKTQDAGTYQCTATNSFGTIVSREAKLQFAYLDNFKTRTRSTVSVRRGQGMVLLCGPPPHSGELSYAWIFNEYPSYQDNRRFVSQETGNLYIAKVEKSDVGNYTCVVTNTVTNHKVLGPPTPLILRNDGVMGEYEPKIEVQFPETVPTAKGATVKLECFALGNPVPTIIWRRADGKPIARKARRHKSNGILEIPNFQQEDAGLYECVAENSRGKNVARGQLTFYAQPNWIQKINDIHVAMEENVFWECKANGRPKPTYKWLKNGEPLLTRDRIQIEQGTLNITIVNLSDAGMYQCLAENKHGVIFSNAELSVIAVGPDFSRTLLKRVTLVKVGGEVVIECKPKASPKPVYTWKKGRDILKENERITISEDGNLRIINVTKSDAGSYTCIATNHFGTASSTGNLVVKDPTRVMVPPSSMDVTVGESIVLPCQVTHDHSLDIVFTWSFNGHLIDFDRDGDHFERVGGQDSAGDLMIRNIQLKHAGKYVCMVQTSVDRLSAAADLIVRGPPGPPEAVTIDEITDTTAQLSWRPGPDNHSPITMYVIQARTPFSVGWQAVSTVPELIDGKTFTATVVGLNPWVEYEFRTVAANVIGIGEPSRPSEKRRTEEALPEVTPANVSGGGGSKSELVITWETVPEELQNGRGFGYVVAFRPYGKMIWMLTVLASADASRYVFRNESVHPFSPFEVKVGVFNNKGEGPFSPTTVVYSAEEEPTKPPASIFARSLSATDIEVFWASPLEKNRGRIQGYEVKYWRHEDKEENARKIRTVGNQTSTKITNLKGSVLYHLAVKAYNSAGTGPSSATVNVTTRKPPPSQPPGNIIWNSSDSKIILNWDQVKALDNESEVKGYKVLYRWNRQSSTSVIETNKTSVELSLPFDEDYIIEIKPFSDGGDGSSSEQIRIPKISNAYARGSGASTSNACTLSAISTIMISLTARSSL
# UniProt Q15417, sequence (Q15417 whole entry, looked up): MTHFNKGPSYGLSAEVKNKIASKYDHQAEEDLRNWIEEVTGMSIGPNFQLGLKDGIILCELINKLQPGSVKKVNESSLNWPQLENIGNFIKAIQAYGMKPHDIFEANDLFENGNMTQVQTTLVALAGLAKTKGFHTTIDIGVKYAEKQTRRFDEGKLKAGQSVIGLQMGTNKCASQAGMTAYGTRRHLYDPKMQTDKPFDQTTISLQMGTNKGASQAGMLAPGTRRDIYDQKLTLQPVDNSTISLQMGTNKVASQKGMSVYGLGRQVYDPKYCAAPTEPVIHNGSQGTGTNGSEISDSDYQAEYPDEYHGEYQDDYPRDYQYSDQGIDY
# UniProt P00915, sequence (P00915 whole entry, looked up): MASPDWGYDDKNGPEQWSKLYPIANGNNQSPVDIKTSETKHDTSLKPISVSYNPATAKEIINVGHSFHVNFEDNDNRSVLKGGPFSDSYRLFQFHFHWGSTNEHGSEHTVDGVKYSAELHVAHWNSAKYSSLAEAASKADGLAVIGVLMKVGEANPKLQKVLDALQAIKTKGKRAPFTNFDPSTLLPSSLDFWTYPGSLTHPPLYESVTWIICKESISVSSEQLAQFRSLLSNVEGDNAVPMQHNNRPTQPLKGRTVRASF
# UniProt P61024, sequence (P61024 whole entry, looked up): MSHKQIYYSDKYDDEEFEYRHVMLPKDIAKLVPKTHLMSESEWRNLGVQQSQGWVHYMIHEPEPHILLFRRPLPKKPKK
# UniProt Q9UKF6, sequence (Q9UKF6 whole entry, looked up): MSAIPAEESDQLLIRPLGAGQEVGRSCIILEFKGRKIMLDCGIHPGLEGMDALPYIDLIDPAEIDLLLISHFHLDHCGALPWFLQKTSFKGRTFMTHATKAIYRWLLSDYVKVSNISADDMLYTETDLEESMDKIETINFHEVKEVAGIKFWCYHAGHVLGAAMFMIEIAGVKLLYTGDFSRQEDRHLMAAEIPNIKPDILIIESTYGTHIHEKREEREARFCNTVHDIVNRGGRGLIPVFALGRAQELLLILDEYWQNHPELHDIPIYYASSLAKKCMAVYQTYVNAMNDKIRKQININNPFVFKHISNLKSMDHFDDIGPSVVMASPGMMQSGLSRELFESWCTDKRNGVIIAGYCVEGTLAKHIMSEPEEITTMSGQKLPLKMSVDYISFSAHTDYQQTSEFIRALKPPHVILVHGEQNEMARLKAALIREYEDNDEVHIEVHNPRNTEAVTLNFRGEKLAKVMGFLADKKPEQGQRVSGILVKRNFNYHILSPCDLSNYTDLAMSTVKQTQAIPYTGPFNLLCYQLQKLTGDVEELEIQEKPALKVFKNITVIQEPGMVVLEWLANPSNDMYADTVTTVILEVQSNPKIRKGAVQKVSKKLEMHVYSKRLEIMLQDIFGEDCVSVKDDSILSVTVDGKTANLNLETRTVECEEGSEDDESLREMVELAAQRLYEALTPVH
# UniProt Q99439, sequence (Q99439 whole entry, looked up): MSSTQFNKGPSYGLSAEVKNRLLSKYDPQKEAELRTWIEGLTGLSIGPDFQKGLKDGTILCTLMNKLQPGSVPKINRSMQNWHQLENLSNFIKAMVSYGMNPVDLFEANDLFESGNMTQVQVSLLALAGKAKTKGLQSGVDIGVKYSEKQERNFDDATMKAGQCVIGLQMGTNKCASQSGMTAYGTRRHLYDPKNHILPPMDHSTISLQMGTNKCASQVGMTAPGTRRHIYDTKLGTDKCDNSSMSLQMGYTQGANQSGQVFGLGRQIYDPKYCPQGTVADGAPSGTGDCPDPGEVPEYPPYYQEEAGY
# UniProt P42574, sequence (P42574 whole entry, looked up): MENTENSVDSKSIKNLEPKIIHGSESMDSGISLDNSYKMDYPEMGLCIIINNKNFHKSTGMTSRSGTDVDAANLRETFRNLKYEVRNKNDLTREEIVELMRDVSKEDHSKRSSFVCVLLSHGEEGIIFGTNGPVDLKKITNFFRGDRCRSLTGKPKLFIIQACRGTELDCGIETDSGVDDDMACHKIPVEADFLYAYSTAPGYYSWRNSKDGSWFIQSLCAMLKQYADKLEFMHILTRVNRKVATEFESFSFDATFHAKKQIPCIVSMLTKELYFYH
# UniProt O75794, sequence (O75794 whole entry, looked up): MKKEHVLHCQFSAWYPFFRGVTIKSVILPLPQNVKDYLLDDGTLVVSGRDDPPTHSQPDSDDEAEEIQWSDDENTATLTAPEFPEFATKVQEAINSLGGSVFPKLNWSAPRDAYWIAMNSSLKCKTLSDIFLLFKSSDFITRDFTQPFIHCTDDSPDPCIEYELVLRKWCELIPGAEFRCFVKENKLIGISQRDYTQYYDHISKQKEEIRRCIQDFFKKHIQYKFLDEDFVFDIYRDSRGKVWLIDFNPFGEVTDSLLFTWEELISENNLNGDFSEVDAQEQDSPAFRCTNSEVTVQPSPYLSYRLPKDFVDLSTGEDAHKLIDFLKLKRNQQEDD
# UniProt Q9UIV1, sequence (Q9UIV1 whole entry, looked up): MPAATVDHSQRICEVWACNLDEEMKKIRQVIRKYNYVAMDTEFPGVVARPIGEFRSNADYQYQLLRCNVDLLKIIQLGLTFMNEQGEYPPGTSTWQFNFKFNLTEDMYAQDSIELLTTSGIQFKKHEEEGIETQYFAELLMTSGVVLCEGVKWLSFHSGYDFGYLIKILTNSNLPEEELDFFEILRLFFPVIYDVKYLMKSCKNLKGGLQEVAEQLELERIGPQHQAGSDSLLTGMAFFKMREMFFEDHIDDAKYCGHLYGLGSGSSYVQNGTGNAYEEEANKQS
# UniProt P10606, sequence (P10606 whole entry, looked up): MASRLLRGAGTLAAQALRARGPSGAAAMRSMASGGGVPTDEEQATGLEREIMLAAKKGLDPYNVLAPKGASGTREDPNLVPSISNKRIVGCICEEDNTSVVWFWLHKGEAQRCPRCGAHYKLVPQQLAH
Target,log2 fold change (saracatinib),log2 fold change (sotrastaurin),log2 fold change (alvocidib),log2 fold change (Tubastatin A),log2 fold change [1],log2 fold change (defactinib),log2 fold change (rucaparib),log2 fold change [2],log2 fold change (encorafenib),log2 fold change [3]
CCNH (UniProt P51946),0.094,-0.019,-0.014,-0.001,-0.037,-0.037,0.036,-0.044,-0.031,0.033
CTBS (UniProt Q01459),0.081,-0.245,0.029,0.038,0.023,-0.082,0.055,-0.132,-0.093,-0.038
CDC123 (UniProt O75794),-0.039,0.073,-0.033,0.075,-0.043,0.008,-0.017,-0.041,0.052,-0.032
CPSF3 (UniProt Q9UKF6),0.009,-0.086,-0.052,0.04,0.07,-0.098,-0.011,-0.049,0.03,-0.009
CHD4 isoform 2 (UniProt Q14839),-0.006,-0.25,-0.135,0.03,0,-0.247,0.043,0.041,0.133,0.017
CLINT1 isoform 3 (UniProt Q14677),0.083,0.041,0.061,-0.036,0.185,0.035,0.109,-0.06,-0.059,0.012
CALCOCO2 isoform 4 (UniProt Q13137),-0.03,-0.127,0.033,0.037,0.012,0.017,-0.044,-0.034,0.076,0.021
CA1 (UniProt P00915),0.014,-0.001,-0.095,-0.013,0.009,-0.057,-0.036,-0.016,-0.002,0.004
CLUH (UniProt O75153),-0.032,-0.141,-0.006,0.033,-0.049,-0.04,0.239,0.133,-0.044,-0.046
CA8 (UniProt P35219),-0.054,-0.023,-0.127,0.084,0.118,-0.163,0.068,0.018,0.024,0.014
CDC42BPA isoform 6 (UniProt Q5VT25),-0.093,-0.47 (active),-0.688 (active),0.022,-0.037,-0.183,0.088,-0.031,0.06,-0.064
CBX5 (UniProt P45973),-0.04,-0.001,-0.115,0.078,-0.026,-0.205,-0.022,0.043,0.009,-0.012
COQ7 (UniProt Q99807),0.024,0.055,0.009,-0.009,0.043,0.03,-0.062,-0.028,-0.058,0.059
CES2 isoform 4 (UniProt O00748),0.04,0.196,0.065,0.115,0.247,-0.164,0.3,0.218,-0.145,0.044
CPD (UniProt O75976),-0.047,-0.011,-0.007,0.03,-0.002,-0.026,0.017,-0.006,0.042,0.012
CNTN4 (UniProt Q8IWV2),-0.026,-0.033,-0.065,0.256,-0.225,-0.06,-0.01,-0.016,-0.082,0.004

Target,log2 fold change (saracatinib),log2 fold change (sotrastaurin),log2 fold change (alvocidib),log2 fold change (Tubastatin A),log2 fold change [1],log2 fold change (defactinib),log2 fold change (rucaparib),log2 fold change [2],log2 fold change (encorafenib),log2 fold change [3]
CNOT7 (UniProt Q9UIV1),0.008,-0.044,-0.091,0.004,-0.035,0.018,0.051,0.104,0.113,-0.109
CASP3 (UniProt P42574),0.107,0.048,0.005,0.066,-0.024,-0.002,-0.062,0.001,-0.014,-0.004
CNN3 (UniProt Q15417),0.063,-0.122,-0.017,0.02,0.036,-0.13,0.048,0.008,0.009,0
CNN2 (UniProt Q99439),0.004,-0.161,-0.024,0,-0.003,-0.087,-0.008,-0.077,0.023,0
CETN3 (UniProt O15182),-0.027,-0.022,0.013,0.015,0.128,-0.008,-0.006,-0.003,-0.021,0.082
CRYM-AS1 (UniProt A6NIL9),-0.092,-0.041,0.063,0.119,-0.347,-0.065,-0.356,0.103,0.024,-0.078
CCNK isoform 4 (UniProt O75909),-0.072,0.135,0.022,0.057,-0.147,0.043,0.066,-0.019,0.029,0.003
CIR1 (UniProt Q86X95),-0.02,-0.039,0.256,0.078,-0.061,0.418,0.102,0.057,0.04,0.207
COMT (UniProt P21964),-0.046,0.109,0.004,0.4 (active),0.008,-0.006,-0.018,0.029,-0.039,-0.09
CKS1B (UniProt P61024),0.06,0.059,-0.067,-0.045,-0.01,-0.054,-0.047,-0.057,0.01,-0.1
CHMP4B (UniProt Q9H444),0.021,-0.061,0.017,-0.024,-0.026,-0.017,0.02,-0.019,-0.055,0.054
COX5B (UniProt P10606),-0.076,0.113,-0.018,0.052,0,-0.046,-0.01,0.024,-0.033,0.006
CLSPN (UniProt Q9HAW4),0.076,0.002,-0.102,0.039,0.053,-0.183,-0.11,-0.102,0.031,0.047
CHAMP1 (UniProt Q96JM3),0.103,-0.007,-0.139,-0.036,-0.064,-0.104,0.053,-0.001,0.048,0.049
CLCN3 (UniProt P51790),0,0.021,-0.048,-0.14,0.019,0.004,-0.055,-0.057,0.021,-0.06
